# Screens: PubChem, several laboratories
# The list is not random: actives were taken first. Their share in the collection is about 11%.
# Insulin prom inh: TRM-6 insulin promoter activity inhibition | TRM-6 cells (human fetal islet line), insulin promoter-eGFP reporter, imaging; reporter expression induced with tamoxifen | 0.9% of 130,000 active | inhibition, % at 2 µM | AID 1273;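 active = inhibition above the mean plus 3 SD, with well images judged a real hit on visual review, cut at about 60% in these data, passing the limit was not always enough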
# L major viab: Leishmania major promastigote growth inhibition; inhibition, % at 10 µM; Leishmania major promastigotes, resazurin fluorescence viability; AID 1063; 9% of 200,000 active; in the data active = inhibition above about 50%;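 also: promastigotes grown with compound for 44 hours at 28 °C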
# Insulin prom up: MIN6 insulin promoter up-regulation; AID 1625; 0.3% of 190,000 active; z-score at 5 µM; MIN6 insulin promoter-GFP reporter, high-content imaging; stronger effect = higher value;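 active = z-score above 3 at 5 µM with at least 500 cells counted in the well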
# WT yeast gro inh: growth inhibition of WT yeast, mitochondrial fusion screen; mitochondrial fusion phenotypic screen, WT strain; inhibition, % at 10 µM; 2.1% of 190,000 active; AID 1362; in the data active = inhibition above about 58%; tested in S. cerevisiae
# Autophagy HCS: modulators of autophagy | MEF GFP-LC3 puncta imaging; test concentration mostly 10 µM | calls only at 10 µM (by protocol) | 0.98% of 190,000 active | AID 463193;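 active = percentage of spot-positive cells more than 3 SD above its plate mean, without a fluorescence outlier flag or 80% toxicity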;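 also: spot-positive cell cutoff set from DMSO-treated cells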
# * = called active by the depositor; i = inactive; ? = inconclusive; / = no result shown; + = active, no number.
SMILES,Insulin prom inh,L major viab,Insulin prom up,WT yeast gro inh,Autophagy HCS
CCNc1nc(NCC)n2c(SC(C(=O)Nc3cc(C)ccc3OC)c3ccccc3)nnc2n1 (centres undefined),50,89*,-0.71,-17,i
COc1cc(CC(=O)NCc2ccc3c(c2)OCO3)cc(OC)c1OC,-34,7,0.56,-1,i
CCC1SC2=NC(C)=C(C(=O)OCCOC)C(c3ccc(C(=O)OC)cc3)N2C1=O (centres undefined),/,-3,-0.15,9,i
COc1ccc(C(=O)Nc2ccc3c4c(cccc24)CC3)cc1,100*,-2,1.4,30,i
C=CCn1c(=O)c2ccccc2n2c(SCc3nnc(-c4ccccc4Br)o3)nnc12,/,-2,-1.3,3,i
CC1(C)CC(=NO)CC(C)(C)N1,/,-6,0.22,13,i
O=C(c1ccc2c(c1)N(Cc1cccc(Cl)c1)C(=O)c1ccccc1S2(=O)=O)N1CCN(c2ccccn2)CC1,-67,98*,-0.81,18,i
COc1ccc(C[C@H]2CN3C(=NC[C@@H]3Cc3ccccc3)N2CCNC(=O)CCC2CCCCC2)cc1,/,58*,-0.98,5,i
COC(=O)c1ccc(CSc2nc(C)nc3c2c(=O)n(C)c(=O)n3C)o1,/,-7,-0.28,-2,i
CN(/N=C/c1ccncc1)c1cnc2ccccc2n1,63,14,-0.86,-4,i
CCOc1cc(CNn2cnnc2SCC(=O)NC(C)(C)C)ccc1OCC(=O)NC(C)(C)C,-20,1,0.1,-4,i
O=C(Nc1nnc(C2CC2)o1)c1ccc(S(=O)(=O)N2CCc3ccccc3C2)cc1,/,0,-0.41,64*,i
O=C(c1ccc(Cl)cc1)c1oc2ccccc2c1CS(=O)c1ccccc1 (centres undefined),/,8,-1.8,48,i
CCOC(=O)COc1c(/C=N\OC)cc(Cl)cc1OC,-136,-4,0.46,-3,i
CCN1/C(=C/c2cc[n+](C)cc2)C=Cc2cc(C)ccc21,-96,100*,?,70*,i
Fc1ccccc1C1c2[nH]c3ccccc3c2CCN1Cc1ccoc1 (centres undefined),/,7,/,32,i
COc1ccc(NS(=O)(=O)c2ccc(N3CCOCC3)c(NC(=O)c3ccc(F)cc3)c2)cc1,-33,72*,-0.65,-18,i
Cc1ccc(C)c(NC(=O)CSc2nnc(-c3n[nH]c4ccccc34)o2)c1,-16,60*,0.62,-2,i
CCCCCOc1ccc(C(=O)NC(C(=O)O)C(C)C)cc1 (centres undefined),/,-6,-0.3,8,i
CCc1cccc(CC)c1N(COC)C(=O)Cn1nnc2ccccc21,-57,2,-0.86,-14,i
c1ccc(-n2cc(CNCCc3cscn3)c(-c3ccc4c(c3)OCO4)n2)cc1,/,16,/,5,i
Cc1c(CCOC(=O)C23CC4CC(CC(C)(C4)C2)C3)sc[n+]1CC(=O)c1ccccc1,/,3,-0.45,21,i
O=C(CSc1nc2ccccc2[nH]1)NCCc1ccc(Cl)cc1,-4,56*,-0.2,4,i
O=C(N/N=C1/C(=O)c2cccc3cccc1c23)c1ccc(Cl)cc1,57,57*,1.1,23,i
CCN(CC)c1ccc(/C=N/N(c2ccccc2)c2ccccc2)c(O)c1,/,-8,?,27,i
SMILES,Insulin prom inh,L major viab,Insulin prom up,WT yeast gro inh,Autophagy HCS
Cc1c(N=C2N=C(NC(=O)Nc3ccc(Cl)cc3)c3ccccc32)c(=O)n(-c2ccccc2)n1C,/,-4,0.04,-6,+
CCOC(=O)c1c(NC(=O)c2ccco2)sc2c1CCCCC2,/,7,-0.58,9,i
CCc1nnc(NC(=O)COc2ccccc2[N+](=O)[O-])s1,/,/,-0.14,/,/
COc1cccc(N/C(SCc2cccc([N+](=O)[O-])c2)=C(/C#N)C(=O)NCc2cccs2)c1,-31,87*,0.38,13,i
Cc1ccc2nc(-c3ccccc3O)c(Nc3ccc4c(c3)OCCO4)n2c1,67*,13,0.35,13,i
CCOc1ccc(C(=O)Nc2ccc(NC(=O)c3ccco3)c(Cl)c2)cc1Cl,16,-3,-0.08,1,+
CC(=O)c1cccc(CN2CCCC(CCC(=O)NCc3ccc(F)c(F)c3)C2)c1 (centres undefined),15,98*,/,-2,i
O=C(CSc1nc(NS(=O)(=O)c2ccccc2)cc(=O)[nH]1)Nc1ccc(F)cc1,/,0,0.03,-8,i
COc1ccc2cc(C3CC(c4ccco4)=NN3S(C)(=O)=O)c(Cl)nc2c1 (centres undefined),/,/,0.79,/,/
CCOc1ccc2c(c1)C(C)=CC(C)(C)N2C(=O)Nc1ccccc1F,-30,68*,0,-20,i
O=C(O)c1cn(-c2ccccc2)c(=O)c2ccccc12,70*,-5,/,-9,i
CC(C)CCNC(=O)NC(=O)COC(=O)/C=C/c1cc(Br)ccc1F,/,-2,-0.3,-5,i
C=CCOc1ccc2c(c1)C(=NO)c1cc(OCC=C)ccc1-2,10,96*,-0.13,4,i
Cc1nn(CC(O)CN2c3ccccc3Sc3ccccc32)c(C)c1Br (centres undefined),-28,64*,0.09,91*,i
CCOC(=O)C1(Cc2ccc(Cl)cc2)CCN(Cc2ccon2)CC1,/,95*,-0.24,3,i
O=C(Cn1cnc2sc(-c3ccccc3)cc2c1=O)NCc1ccccc1,63,-4,0.71,13,+
Cc1cccc(NC(=S)N/N=C(\c2ccccc2)C(C)C)c1,/,22,-0.4,73*,i
CC(=O)Nc1ccc(S(=O)(=O)Nc2nc3ccccc3nc2N2CCc3ccccc3C2)cc1,22,85*,0.28,22,i
Cc1cnc(C(=O)Nc2cccc3cccnc23)cn1,/,97*,?,-6,i
Cc1cc(S(=O)(=O)N2CCN(c3c(C)cccc3C)CC2)ccc1F,16,4,0.93,27,i
Cc1ccc(N=Cc2c(O)n(-c3cc(Cl)ccc3N3CCOCC3)c(=O)c3ccccc23)cc1C,-49,70*,-0.28,8,i
CSc1nc2ccc3nc(NC(=O)C4COc5ccccc5O4)sc3c2s1 (centres undefined),/,78*,1.3,6,/
CCOc1ccc(N2C(=O)C3ON(C)C(c4ccc([N+](=O)[O-])cc4)C3C2=O)cc1 (centres undefined),/,/,-0.23,/,/
COCCCNC(=O)c1c(NC(=O)C2COc3ccccc3O2)sc2c1CCCC2 (centres undefined),87*,2,/,-5,i
COC(=O)C1=C(C)NC(C)=C(C(=O)OCCN(C)Cc2ccccc2)C1c1cccc([N+](=O)[O-])c1 (centres undefined),23,31,/,28,i
SMILES,Insulin prom inh,L major viab,Insulin prom up,WT yeast gro inh,Autophagy HCS
Cn1c(=O)[nH]c(=O)c2c1nc(SCCN1CCCCC1)n2CCCc1ccccc1,/,98*,/,18,i
CC(C)C(=O)Nc1ccc(C(=O)Nc2ccc(Br)cc2F)cc1,62,-9,-0.1,-16,i
O=C(c1cc(F)c(F)cc1Cl)N1CCN(c2ccc([N+](=O)[O-])c3ncccc23)CC1,16,57*,-0.22,3,i
Cc1cc(-c2ccccc2)oc(=O)c1NC(=O)c1ccccc1,/,1,/,13,i
CCOC(=O)NNC(=O)C1CCC(C)CC1 (centres undefined),64,-4,-0.31,-17,i
Cc1ccc(C)c(NS(=O)(=O)c2cc(C(=O)NCc3ccco3)ccc2C)c1,-25,100*,-0.42,-2,i
CN=C(C)/C(C(=O)OC)=C(/O)c1ccc(Cl)cc1Cl,/,/,0.12,/,/
